CYP2C19 inh: blockers of cytochrome P450 2C19 activity – biochemical, luminescence, ADME assay, primary screen. P33261. CYP2C19 Supersomes, luciferin-H EGE luminescence, 30 min. inhibition, % at 5 µM. 96,000 tested, 21% active;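 active means CYP2C19 inhibition above a set limit at 5 µM in the primary screen, cut at about 50% in these data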;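 further: plate controls were negative control wells for no effect and 2.5 mM tranylcypromine positive control for full effect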
CD11b adhes inh: inhibitors of CD11b/CD18 adhesion to fibrinogen, primary screen, K562 cells, luminescence; inhibition, % at 10 µM; 93,000 tested, 0.54% active; Integrin beta-2 (Homo sapiens) + Integrin alpha-M (Homo sapiens), P05107+P11215; AID 1497, 2009; ATPlite luminescence; Mn2+ added to activate the integrin;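 active means primary inhibition of 50% or more at 10 µM, then 40% or more on retest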
Mac1 fbg enh: enhancers of CD11b/CD18 adhesion to fibrinogen, primary screen, K562 cells, luminescence | Integrin beta-2 (Homo sapiens) + Integrin alpha-M (Homo sapiens), P05107+P11215 | ATPlite luminescence | activation, % at 10 µM | 93,000 tested, 0.07% active | AID 1499, 2009;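 active means 10 µM primary screen giving 50% or more activity, confirmed by 40% or more on retest at that dose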
CYP2C9 activ: human CYP2C9 activators, primary screen, biochemical, luminescence; Cytochrome P450 2C9 (Homo sapiens), P11712; recombinant CYP2C9, luciferin-H conversion; hits give high values; factor 1 = untreated enzyme, 0 = blocked; activation factor at 5 µM; 96,000 tested, 1.4% active;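 active means activation factor of 2 or more for CYP2C9 at a 5 µM dose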;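 further: 0 = sulfaphenazole-blocked wells and 1 = vehicle-only wells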
Target sequence (P11712 whole entry, looked up): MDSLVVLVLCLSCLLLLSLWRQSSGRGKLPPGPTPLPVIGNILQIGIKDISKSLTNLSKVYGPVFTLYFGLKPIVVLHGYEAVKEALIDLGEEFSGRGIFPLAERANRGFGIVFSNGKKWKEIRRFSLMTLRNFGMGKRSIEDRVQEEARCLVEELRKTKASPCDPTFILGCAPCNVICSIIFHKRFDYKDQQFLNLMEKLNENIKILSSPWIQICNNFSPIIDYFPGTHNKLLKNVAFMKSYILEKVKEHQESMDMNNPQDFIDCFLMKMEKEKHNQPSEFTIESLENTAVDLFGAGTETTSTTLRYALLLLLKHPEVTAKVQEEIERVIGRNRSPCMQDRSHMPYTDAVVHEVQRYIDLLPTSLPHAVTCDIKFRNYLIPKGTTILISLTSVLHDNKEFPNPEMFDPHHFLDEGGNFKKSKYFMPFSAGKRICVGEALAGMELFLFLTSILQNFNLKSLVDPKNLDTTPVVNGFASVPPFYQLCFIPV
CYP2C9 inhib: blockers of cytochrome P450 2C9 activity – biochemical, luminescence, ADME assay, primary screen | CYP2C9 Supersomes, luciferin-H conversion | AID 777, 2007 | P11712 | inhibition, % at 5 µM | 96,000 tested, 20% active;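 active means blocking of liver enzyme CYP2C9 beyond about 50% at 5 µM, limit read from the data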
CYP2C19 activ: human CYP2C19 activators, primary screen, biochemical, luminescence | Cytochrome P450 2C19 (Homo sapiens), P33261 | recombinant CYP2C19, luciferin-H EGE luminescence; hits give high values; 0 = fully inhibited enzyme, 1 = untreated enzyme | activation factor at 5 µM | 96,000 tested, under 10 active;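 active means activation factor of at least 2 at 5 µM in the primary screen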;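 further: 0 = wells with 2.5 mM tranylcypromine and 1 = vehicle-only wells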
* hit, by the source's call; . = no result shown. Most compounds without a hit are left out; they make up all but 28% or so of the library.

SMILES | CYP2C19 inh | CD11b adhes inh | Mac1 fbg enh | CYP2C9 activ | CYP2C9 inhib | CYP2C19 activ
CCOC(=O)C1=C(C)NC(=O)NC1c1cccnc1 (configuration not stated) | 3 | -4 | -1 | 1.1 | -6 | 1
O=C(Nc1ccccc1C(=O)OCC(=O)c1c[nH]c2ccccc12)c1ccco1 | . | 1 | 74 | . | . | .
Cc1cc(C)nc(NC(=O)C(c2ccccc2)c2ccccc2)n1 | 21 | . | . | 0.3 | 71* | 0.8
CC(C)N(C(=O)CN1C(=O)NC2(CCCCCC2)C1=O)C(C)C | -6 | -4 | 0 | 1.1 | -10 | 1.1
COC(=O)c1[nH]c2c(c1C)C(=O)CC(c1ccc(C)cc1)C2 (configuration not stated) | 1 | -7 | 31 | 0.7 | 31 | 1
Cc1[nH]nc2c1C(c1ccsc1C)C(C#N)=C(N)O2 (configuration not stated) | 12 | -27 | -3 | 0.9 | 10 | 0.9
O=C(OCn1nnc2ccccc2c1=O)C1COc2ccccc2O1 (configuration not stated) | 7 | -34 | 3 | 1 | -2 | 0.9
Cc1ccc(C(C(=O)NC2CCCC2)N(C(=O)c2csnn2)C2CCCC2)o1 (configuration not stated) | 64* | 2 | 0 | 0.8 | 20 | 0.4
COc1ccc(CSCC(=O)N/N=C/c2ccc(OCC(=O)NCc3ccco3)cc2)cc1 | 58* | -24 | 0 | 0.3 | 70* | 0.4
O=S1(=O)CCN(Cc2ccc(Cl)c(Cl)c2)CC1 | 54* | . | . | 1 | 2 | 0.5
Cc1cccc(NS(=O)(=O)c2cccc3cccnc23)n1 | 5 | -12 | 3 | 2.5* | -152 | 0.9
CC(=O)Nc1ccc(NC(=O)CN2CCN(c3cccc(C(F)(F)F)c3)CC2)cc1 | 14 | 0 | -2 | 0.8 | 17 | 0.9
CCCC(c1nnnn1C1CCCCC1)N1CCN(C2CCCC2)CC1 (configuration not stated) | 72* | -1 | 0 | 1 | 0 | 0.3
Cn1c(C(=O)N2CCCC(C(=O)NCCCc3ccccc3)C2)cc2sccc21 (configuration not stated) | 33 | 6 | -2 | 0.8 | 23 | 0.7
Cc1ccc(S(=O)(=O)N(CC(=O)O)Cc2ccccc2F)cc1 | -2 | -25 | 14 | 0.5 | 51* | 1
COc1cc(C(=O)OCC(=O)NC2CCS(=O)(=O)C2)ccc1OCc1c(C)noc1C (configuration not stated) | . | 6 | -1 | . | . | .
COc1ccc(NC(=O)CSc2nc(N)c3cc4c(nc3n2)CCCC4)c(OC)c1 | 22 | -7 | -7 | 0.2 | 81* | 0.8
Cc1nn(-c2ccccc2)c(Cl)c1C1C(C#N)=C(N)Oc2c1c(C)nn2-c1ccccc1 (configuration not stated) | 81* | 1 | -2 | 0.1 | 91* | 0.2
Cc1nn(-c2ccccc2)c2[nH]c(=O)c(CNCc3ccc4c(c3)OCO4)cc12 | -13 | -10 | -3 | 1.2 | -20 | 1.1
Cc1ccc(C2C(=O)N(C3CCC(C)CC3)CC(=O)N2C2CC2)cc1 (configuration not stated) | 8 | 10 | -4 | 1.9 | -89 | 0.9
O=C1C2C(C(=O)N1/N=C/c1ccco1)C1C=CC2C12CC2 (configuration not stated) | 99* | -58 | 5 | 0.9 | 7 | 0
Cc1cc(N2C(=O)C3C4c5ccccc5C(c5ccccc54)C3C2=O)no1 (configuration not stated) | 80* | -11 | 1 | 0.4 | 59* | 0.2
O=C(NCc1ccc2c(c1)OCO2)c1cnc2ccccn2c1=O | 66* | -27 | -1 | 1.4 | -39 | 0.3
O=C(Nc1cccnc1)Nc1ccc(F)c(Cl)c1 | 85* | -8 | 2 | 0.2 | 76* | 0.2
CCN(CCC(=O)O)c1ccccc1 | 0 | -16 | -4 | 1.1 | -9 | 1
SMILES | CYP2C19 inh | CD11b adhes inh | Mac1 fbg enh | CYP2C9 activ | CYP2C9 inhib | CYP2C19 activ
COc1ccc2cc(CN(CCc3ccccc3)Cc3nnnn3CC3CCCO3)c(=O)[nH]c2c1 (configuration not stated) | 44 | 9 | 4 | 0.4 | 63* | 0.6
COc1ccccc1-c1c(C)nn2c(N3CCN(c4ccccc4OC)CC3)cc(C)nc12 | 76* | 4 | 0 | 0.5 | 50 | 0.2
O=[N+]([O-])c1ccc2c(c1)C(N1CCOCC1)/C(=C/COc1ccc3ccccc3c1Br)O2 (configuration not stated) | 52* | 0 | 5 | 0.5 | 48 | 0.5
COc1ccc2nc(NC(=O)C(NS(=O)(=O)c3cccs3)C(C)C)sc2c1 (configuration not stated) | 55* | -2 | 1 | 0.4 | 63* | 0.4
O=C1N=C(N2CCOCC2)S/C1=C/c1ccc(-c2ccccc2Cl)o1 | 39 | -8 | 12 | 0.8 | 19 | 0.6
CN(C)C(CNC(=O)Nc1cccc(Cl)c1)c1cccnc1 (configuration not stated) | 51* | -29 | -6 | 0.6 | 39 | 0.5
C=CCn1c(CCNC(=O)c2ccccc2F)nnc1SCC(=O)Nc1nc2ccccc2s1 | 29 | -10 | -4 | 0.4 | 59* | 0.7
Cc1ccc(C(=O)NC(NC(=O)c2ccc(C)cc2)c2cccc([N+](=O)[O-])c2)cc1 | . | -23 | -4 | . | . | .
COc1ccc(Cl)cc1N(CC(=O)N1CCC(C)CC1)S(C)(=O)=O | 13 | -2 | 0 | 1 | -5 | 0.9
CO/N=C/c1cc([N+](=O)[O-])ccc1Sc1ccc(C)cc1 | 65* | -6 | -2 | 0.4 | 64* | 0.4
N#CCSc1nc(-c2ccccc2)cs1 | 56* | 7 | 0 | 1.5 | -51 | 0.4
CC(C)C(=O)Nc1ccc(NC(=S)NC(=O)c2ccc([N+](=O)[O-])cc2)cc1 | 8 | . | . | 0.7 | 32 | 0.9
CCOC(=O)C1C(=O)NC(c2ccccc2)=NC1c1ccc(F)cc1 (configuration not stated) | 58* | . | . | 0.6 | 39 | 0.4
CNC(=O)CC(C(=O)O)c1ccc(OCC(C)C)cc1 (configuration not stated) | -14 | 8 | -4 | 1.1 | -13 | 1.1
Cc1cc(C)c(S(=O)(=O)Nc2ccccc2-c2ccccc2)c(C)c1 | . | 68 | -8 | . | . | .
Cc1ccc(-n2nc(C)c3cc(C(=O)O)sc32)cc1 | -11 | -5 | 0 | 1 | 4 | 1.1
Cc1ccc(SCCC(=O)Nc2cccc(N(C)S(C)(=O)=O)c2)cc1 | 91* | -19 | -2 | 0.2 | 83* | 0.1
O=[N+]([O-])c1ccc(N2CCN(S(=O)(=O)c3ccc4ccccc4c3)CC2)cc1NCC1CCCO1 (configuration not stated) | . | 2 | 25 | . | . | .
Oc1ccc(Nc2nc3ccccc3nc2Nc2ccc(O)cc2)cc1 | 99* | -5 | 2 | 0 | 99* | 0
O=C1Nc2ccc(S(=O)(=O)N3CCCCCC3)c3cccc1c23 | 79* | -11 | 2 | 0.6 | 43 | 0.2

Assay outcomes: PubChem BioAssay, Sanford-Burnham Center for Chemical Genomics
